Assay [1] is described as follows: Confirmation and Secondary Assay for Modulators of Hemoglobin Beta Chain Splicing at IVS2 705 locus (AID 930).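 Further: HeLa cells stably expressing the EGFP-705 splicing reporter; series mostly up to about 46 µM; % of control where 0% means no effect.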 The method, boiled down: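 HeLa cells stably carrying EGFP interrupted by mutant beta-globin IVS2-705 intron (CMV-driven) were seeded at 500 cells/well, treated next day with compound for 2 days at 37C; corrected splicing restores EGFP, read as total peak GFP intensity per well.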

For assay [2], the target named is Rap guanine nucleotide exchange factor 4 (Homo sapiens) (UniProt Q8WZA2). In words: Confirmatory qHTS for agonist of cAMP-regulated guanine nucleotide exchange factor 4 (EPAC2) (AID 1645884).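 Further: nucleotide exchange releases bodipy-GDP from Rap1 and this lowers its fluorescence; on the % scale 0 is the no-effect control and ±100 the full control effect; nearly all actives have a fitted effect of over 65% in size.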
Chain of Rap guanine nucleotide exchange factor 4 (Homo sapiens) (Q8WZA2 whole entry, looked up): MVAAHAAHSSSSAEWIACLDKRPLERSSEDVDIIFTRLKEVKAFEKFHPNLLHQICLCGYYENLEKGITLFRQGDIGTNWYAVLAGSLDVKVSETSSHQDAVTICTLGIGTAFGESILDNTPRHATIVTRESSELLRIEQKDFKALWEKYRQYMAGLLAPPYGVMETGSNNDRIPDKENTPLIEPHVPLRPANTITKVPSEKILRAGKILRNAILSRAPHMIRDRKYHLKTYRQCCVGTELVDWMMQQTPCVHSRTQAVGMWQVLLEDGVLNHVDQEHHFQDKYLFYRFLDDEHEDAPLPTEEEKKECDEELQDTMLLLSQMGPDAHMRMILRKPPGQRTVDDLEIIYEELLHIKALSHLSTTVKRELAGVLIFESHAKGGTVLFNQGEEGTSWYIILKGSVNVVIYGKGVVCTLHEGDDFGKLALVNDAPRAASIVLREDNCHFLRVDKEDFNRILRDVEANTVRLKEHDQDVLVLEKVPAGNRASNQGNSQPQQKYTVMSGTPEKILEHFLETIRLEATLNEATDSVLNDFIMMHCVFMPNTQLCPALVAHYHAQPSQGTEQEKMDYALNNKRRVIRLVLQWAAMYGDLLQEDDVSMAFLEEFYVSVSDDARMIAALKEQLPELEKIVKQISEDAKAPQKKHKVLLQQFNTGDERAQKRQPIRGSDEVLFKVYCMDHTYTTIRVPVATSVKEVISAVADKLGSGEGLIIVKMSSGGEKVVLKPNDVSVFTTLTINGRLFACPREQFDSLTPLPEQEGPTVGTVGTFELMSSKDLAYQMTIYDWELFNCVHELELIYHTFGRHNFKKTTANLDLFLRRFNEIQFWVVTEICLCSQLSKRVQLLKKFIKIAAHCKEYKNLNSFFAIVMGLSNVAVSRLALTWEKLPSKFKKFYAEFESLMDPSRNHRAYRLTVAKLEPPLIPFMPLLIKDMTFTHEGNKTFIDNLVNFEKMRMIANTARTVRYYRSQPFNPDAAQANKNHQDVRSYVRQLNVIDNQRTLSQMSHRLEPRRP
Assay [3] deals with DNA repair nuclease/redox regulator APEX1 (Homo sapiens) (UniProt P27695). In words: qHTS Validation Assay for Inhibitors of the Human Apurinic/apyrimidinic Endonuclease 1 (APE1) (AID 1705;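 further: TAMRA fluorescence gain over two minutes as APE1 cuts a quenched THF abasic duplex; series mostly up to about 57 µM; on the % scale 0 is the no-effect control and ±100 the full control effect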). A digest of the protocol: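 Substrate: 50 nM final fluorophore/quencher THF-abasic duplex. Enzyme preincubated with compounds 15 min, RT. Progress derived from fluorescence difference, third minus first kinetic read.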
Chain of DNA repair nuclease/redox regulator APEX1 (Homo sapiens) (P27695 whole entry, looked up): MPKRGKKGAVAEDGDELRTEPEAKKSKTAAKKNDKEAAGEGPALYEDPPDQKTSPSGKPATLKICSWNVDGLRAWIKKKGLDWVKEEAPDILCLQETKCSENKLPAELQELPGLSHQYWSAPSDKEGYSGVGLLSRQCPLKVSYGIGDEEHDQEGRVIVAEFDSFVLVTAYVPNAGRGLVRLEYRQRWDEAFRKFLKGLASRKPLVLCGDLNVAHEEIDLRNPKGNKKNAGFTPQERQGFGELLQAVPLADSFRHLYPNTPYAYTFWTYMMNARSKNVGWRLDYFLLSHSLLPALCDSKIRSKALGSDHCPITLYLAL
(qHTS replaces the single test concentration by a dilution series.)

Assay [4] is described as follows: Counterscreen for APE1 Inhibitors: Fluorescent Dye Displacement Validation Assay (AID 1707).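 Further: plate controls were ThO with dsDNA and no compound for no effect and ThO without dsDNA for full effect.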 A digest of the protocol: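 ThO 250 nM + dsDNA 50 nM (THF abasic site, 5'-TAMRA), Tris-HCl pH7.5/50mM NaCl/2 mM MgCl2/0.01% Tween-20; compounds pin-transferred; ex 480/em 540 nm endpoint. Neutral = no compound; no-DNA ThO wells = negative control.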
Background: The purpose of a counterscreen is to sort out artefacts and off-target activity.

Assay [5] addresses Endonuclease 4 (Escherichia coli (strain K12)) (UniProt P0A6C1). In words: Counterscreen for APE1 Inhibitors: qHTS Validation Assay for Inhibitors of Endonuclease IV (AID 1708). Further: on the % scale 0 is the no-effect control and ±100 the full control effect. A digest of the protocol:
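Concentration-response counterscreen run identically to the APE1 assay: 15 min room-temperature preincubation of 2 nM enzyme with compound, reaction started with 50 nM quenched abasic DNA, progress taken from kinetic fluorescence.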

The nature of assay [6]: qHTS for differential inhibitors of proliferation of Plasmodium falciparum line 3D7 (AID 1876). Further: potency means the concentration at half of the fitted maximal effect.
A short description of assay [7]: qHTS for differential inhibitors of proliferation of Plasmodium falciparum line Dd2 (AID 1882). Further: nearly all actives have a fitted effect of over 65% in size. Further: potency means the concentration at half of the fitted maximal effect. The following applies: Potency: Plasmodium falciparum Dd2 proliferation inhibition. A digest of the protocol: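 Dd2-infected erythrocytes (0.3% parasitemia, 2.5% hematocrit final) incubated with compound 72 h at 37 C, 5% CO2; lysed with saponin/Triton buffer containing SYBR Green I, incubated overnight in the dark, then read by fluorescence (485/535 nm). Normalized to 0.29 uM artemisinin and DMSO.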

Assay [8] can be described thus: qHTS for differential inhibitors of proliferation of Plasmodium falciparum line W2 (AID 1883).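 Further: parasites grown with compound for 72 h before lysis and staining.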 Further: potency means the concentration at half of the fitted maximal effect. As to conditions: Potency: Plasmodium falciparum W2 proliferation inhibition.
The target of assay [9] is Ferritin light chain (Equus caballus) (UniProt P02791). In words: qHTS Validation Assay for Identification of Novel General Anesthetics (AID 2323). Further: series mostly up to about 77 µM; on the % scale 0 is the no-effect control and ±100 the full control effect. A digest of the protocol: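 Normalized fluorescence response, scaled between free 1-AMA and 1-AMA/apoferritin complex, fitted to a four-parameter Hill equation for concentration-effect values. Binding mix: 10 uM horse-spleen apoferritin, 50% saturated 1-AMA in PBS; read 380/535 nm after 10 min.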
Chain of Ferritin light chain (Equus caballus) (P02791 2-175 limits assumed): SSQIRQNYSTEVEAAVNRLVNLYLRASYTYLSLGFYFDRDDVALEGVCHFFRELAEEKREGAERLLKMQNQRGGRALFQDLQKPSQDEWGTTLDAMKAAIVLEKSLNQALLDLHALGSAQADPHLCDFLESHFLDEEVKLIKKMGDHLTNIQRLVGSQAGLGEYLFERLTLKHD

Assay [10] addresses ATP-dependent DNA helicase Q1 (Homo sapiens) (UniProt P46063). In words: qHTS Validation Assay for Inhibitors of RecQ-Like Dna Helicase 1 (RECQ1) (AID 2353).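 Further: plate controls were DMSO vehicle for no effect and enzyme-free control for full effect.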 The method, boiled down:
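50 nM RECQ1T1 preincubated 15 min with compound in Tris pH 8.0 buffer with MgCl2, DTT, Tween-20 and 2.5 ug/ml poly(dI-dC); started with 200 nM TAMRA/BHQ-2 forked duplex and 2 mM ATP. Unwinding read as fluorescence (525/598 nm), two reads 2 h apart.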

Assay [11] can be described thus: Validation screen for small molecules that induce DNA re-replication in MCF 10A normal breast cells (AID 463097). Further: 0% is about no effect; nearly all actives have a fitted effect of over 60% in size. A digest of the protocol:
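Following 48 hr compound incubation (37 C, 5% CO2), MCF 10A cells receive Hoechst for 40 min at 37 C. Nuclei are then scanned (excitation 405 nm, emission 500-530 nm) for total fluorescence intensity.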

Assay [12] addresses M-phase phosphoprotein 8 (Homo sapiens) (UniProt Q99549). In words: qHTS Validation Assay for Inhibitors for MPP8 Chromodomain Interactions with Methylated Histone Tails (AID 488949). Further: nearly all actives have a fitted effect of over 55% in size. Further: potency means the concentration at half of the fitted maximal effect. The method, boiled down:
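Chemiluminescent proximity assay: histidine-tag capture via nickel acceptor beads, biotin peptide via streptavidin donor beads. Protein and peptide each at 50 nM, pH 7.4, with 30 min incubations at room temperature for complex formation, compound exposure and bead binding.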

Assay [13] deals with Transient receptor potential cation channel subfamily V member 1 (Homo sapiens) (UniProt Q8NER1). In words: HTS Assay for Compounds that Act as Enhancers of the Vanilloid Receptor 1 (AID 488979). Further: 0% is about no effect. The method, boiled down: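 TRPV1-expressing cells loaded with Fluo-8 calcium dye; compounds added and calcium influx read kinetically for 3 min (agonist phase), then capsaicin at EC20 added and read 2 min more for enhancement. Fluorescence ex 480/em 520 nm.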
Chain of Transient receptor potential cation channel subfamily V member 1 (Homo sapiens) (Q8NER1 whole entry, looked up): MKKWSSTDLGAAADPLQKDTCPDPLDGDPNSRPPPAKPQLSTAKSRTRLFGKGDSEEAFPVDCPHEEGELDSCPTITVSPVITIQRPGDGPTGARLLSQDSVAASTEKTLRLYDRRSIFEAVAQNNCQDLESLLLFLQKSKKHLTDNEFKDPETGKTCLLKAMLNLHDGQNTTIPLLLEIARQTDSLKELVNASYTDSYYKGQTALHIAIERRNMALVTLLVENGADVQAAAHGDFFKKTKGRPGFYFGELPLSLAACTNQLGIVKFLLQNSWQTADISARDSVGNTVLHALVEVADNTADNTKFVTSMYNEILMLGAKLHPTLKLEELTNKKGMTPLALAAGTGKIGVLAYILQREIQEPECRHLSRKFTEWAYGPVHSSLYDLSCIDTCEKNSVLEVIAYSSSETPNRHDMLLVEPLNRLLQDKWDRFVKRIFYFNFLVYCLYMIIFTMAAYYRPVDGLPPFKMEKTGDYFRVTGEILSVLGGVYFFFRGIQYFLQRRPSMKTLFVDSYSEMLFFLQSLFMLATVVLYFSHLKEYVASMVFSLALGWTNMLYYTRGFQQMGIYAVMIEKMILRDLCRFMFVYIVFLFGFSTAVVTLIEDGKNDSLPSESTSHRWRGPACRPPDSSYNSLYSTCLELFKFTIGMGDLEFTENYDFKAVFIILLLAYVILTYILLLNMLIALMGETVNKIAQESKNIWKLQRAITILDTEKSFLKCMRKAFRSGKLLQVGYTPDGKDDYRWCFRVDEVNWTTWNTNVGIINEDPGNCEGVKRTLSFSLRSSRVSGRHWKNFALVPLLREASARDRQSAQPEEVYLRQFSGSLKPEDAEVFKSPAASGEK

Assay [14] concerns the target Thyrotropin receptor (Homo sapiens) (UniProt P16473). In words: qHTS Assay for Antagonists of the Thyroid Stimulating Hormone Receptor (AID 488980). Further: series mostly up to about 58 µM; 0% is about no effect. A digest of the protocol:
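Inhibition of TSH-stimulated cAMP accumulation was quantified by homogeneous time-resolved FRET in TSHR-transfected HEK293 cells. Agonist: TSH, 4 nM final (EC80).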

Assay [15] deals with Thyrotropin-releasing hormone receptor (Homo sapiens) (UniProt P34981). The assay is described as follows: qHTS for Small Molecule Agonists and Allosteric Enhancers of Human TRH Receptor: Validation Screen for Agonists (AID 493127;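 active means calcium activation more than 3 SD above the typical response in the agonist read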; further: 0% is about no effect). The following applies: TRH receptor agonist cell assay; at 2 µM; hits give high values. A digest of the protocol: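 TRHR cells loaded with fluo-8 calcium dye; FDSS kinetic fluorescence (Ex 480/Em 530) read at 1 s/cycle after 23 nL compound addition. Agonist-mode calcium response recorded before the 10 nM TRH (EC20) addition.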
Chain of Thyrotropin-releasing hormone receptor (Homo sapiens) (P34981 whole entry, looked up): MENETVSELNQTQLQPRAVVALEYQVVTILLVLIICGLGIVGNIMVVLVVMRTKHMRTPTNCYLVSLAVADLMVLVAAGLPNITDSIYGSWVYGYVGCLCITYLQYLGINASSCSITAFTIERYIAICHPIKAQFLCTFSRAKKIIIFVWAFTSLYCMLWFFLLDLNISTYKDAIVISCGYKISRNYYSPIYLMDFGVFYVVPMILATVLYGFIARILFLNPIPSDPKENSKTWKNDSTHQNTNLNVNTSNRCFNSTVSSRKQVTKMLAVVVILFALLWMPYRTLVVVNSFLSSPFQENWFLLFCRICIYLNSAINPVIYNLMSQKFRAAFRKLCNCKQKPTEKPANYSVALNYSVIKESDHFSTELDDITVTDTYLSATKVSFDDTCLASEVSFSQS

Assay [16] has as its target Galactokinase (Homo sapiens) (UniProt P51570). The assay is described as follows: qHTS Validation Assay for Inhibitors of Human Galactokinase (GALK) (AID 493189). Further: 0% is about no effect. The method, boiled down:
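Enzyme activity is inferred from ATP consumption: human GALK phosphorylates galactose (100 uM) using 35 uM ATP for 1 h at room temperature, and luciferase-based Kinase-Glo Plus reports unconsumed ATP.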

In assay [17] the target is Voltage-gated inwardly rectifying potassium channel KCNH2 (Homo sapiens) (UniProt Q12809). The assay is described as follows: qHTS Assay for Small Molecule Inhibitors of the Human hERG Channel Activity (AID 588834).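 Further: lower thallium flux fluorescence means stronger hERG block; nearly all actives have a fitted effect of over 50% in size.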 Further: potency means the concentration at half of the fitted maximal effect. The method, boiled down:
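Blockade is seen as reduced FluxOR thallium-flux fluorescence in U2OS cells expressing hERG from a BacMam construct, in Opti-MEM with 2% FCS. Concentration-response data fitted to the Hill equation for AC50.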

Assay [18] in a line: qHTS for differential inhibitors of proliferation of Plasmodium falciparum line HB3 (AID 1886).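 Further: parasites grown with compound for 72 h before SYBR Green readout.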 Further: potency means the concentration at half of the fitted maximal effect. As to conditions: Potency: Plasmodium falciparum HB3 proliferation inhibition.
The nature of assay [19]: Quantitative high throughput screen for delayed death inhibitors of the malarial parasite plastid, 96 hour incubation (AID 488745). Further: nearly all actives have a fitted effect of over 70% in size. Further: potency means the concentration at half of the fitted maximal effect. The method, boiled down: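 Luciferase-expressing P. falciparum in erythrocytes (2% hematocrit, 0.1% parasitemia) incubated with compound for 96 h at 37 C, 5% CO2, in RPMI 1640 with 0.5% Albumax. Growth inhibition read as decreased luminescence.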

Values without a mark were called inactive. Results filed as inconclusive are left out. Active and inactive are the calls of the source. Unless noted, the call rests on the fitted dose curve; in most records, active means well fitted curve in the direction sought with a large enough effect; inconclusive means small, poorly fitted or top-dose-only effect, or another doubt; inactive means no such curve, though single readings can be large; an effect the other way counts as inactive or inconclusive.

Chain of M-phase phosphoprotein 8 (Homo sapiens) (Q99549 whole entry, looked up): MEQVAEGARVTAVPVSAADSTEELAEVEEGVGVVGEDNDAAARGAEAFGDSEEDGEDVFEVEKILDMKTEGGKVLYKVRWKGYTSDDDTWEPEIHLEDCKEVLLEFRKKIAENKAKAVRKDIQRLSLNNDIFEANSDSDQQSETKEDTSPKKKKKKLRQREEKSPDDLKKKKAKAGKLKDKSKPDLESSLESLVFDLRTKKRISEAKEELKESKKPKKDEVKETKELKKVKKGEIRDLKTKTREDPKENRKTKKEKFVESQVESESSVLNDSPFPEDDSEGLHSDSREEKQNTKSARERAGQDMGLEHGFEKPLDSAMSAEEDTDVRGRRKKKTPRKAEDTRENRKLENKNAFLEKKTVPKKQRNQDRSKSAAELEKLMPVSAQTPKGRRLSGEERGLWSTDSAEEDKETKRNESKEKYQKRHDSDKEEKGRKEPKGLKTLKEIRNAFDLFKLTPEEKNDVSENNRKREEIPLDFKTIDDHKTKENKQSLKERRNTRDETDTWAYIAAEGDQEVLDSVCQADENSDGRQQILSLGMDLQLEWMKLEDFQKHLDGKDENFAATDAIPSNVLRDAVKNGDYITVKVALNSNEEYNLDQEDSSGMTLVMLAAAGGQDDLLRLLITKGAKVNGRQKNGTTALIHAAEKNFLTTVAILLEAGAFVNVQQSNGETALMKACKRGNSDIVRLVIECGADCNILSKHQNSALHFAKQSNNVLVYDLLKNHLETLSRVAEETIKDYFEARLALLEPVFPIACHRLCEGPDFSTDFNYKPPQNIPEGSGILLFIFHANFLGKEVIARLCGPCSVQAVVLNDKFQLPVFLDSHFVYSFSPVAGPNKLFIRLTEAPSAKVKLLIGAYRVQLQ
Chain of Thyrotropin receptor (Homo sapiens) (P16473 whole entry, looked up): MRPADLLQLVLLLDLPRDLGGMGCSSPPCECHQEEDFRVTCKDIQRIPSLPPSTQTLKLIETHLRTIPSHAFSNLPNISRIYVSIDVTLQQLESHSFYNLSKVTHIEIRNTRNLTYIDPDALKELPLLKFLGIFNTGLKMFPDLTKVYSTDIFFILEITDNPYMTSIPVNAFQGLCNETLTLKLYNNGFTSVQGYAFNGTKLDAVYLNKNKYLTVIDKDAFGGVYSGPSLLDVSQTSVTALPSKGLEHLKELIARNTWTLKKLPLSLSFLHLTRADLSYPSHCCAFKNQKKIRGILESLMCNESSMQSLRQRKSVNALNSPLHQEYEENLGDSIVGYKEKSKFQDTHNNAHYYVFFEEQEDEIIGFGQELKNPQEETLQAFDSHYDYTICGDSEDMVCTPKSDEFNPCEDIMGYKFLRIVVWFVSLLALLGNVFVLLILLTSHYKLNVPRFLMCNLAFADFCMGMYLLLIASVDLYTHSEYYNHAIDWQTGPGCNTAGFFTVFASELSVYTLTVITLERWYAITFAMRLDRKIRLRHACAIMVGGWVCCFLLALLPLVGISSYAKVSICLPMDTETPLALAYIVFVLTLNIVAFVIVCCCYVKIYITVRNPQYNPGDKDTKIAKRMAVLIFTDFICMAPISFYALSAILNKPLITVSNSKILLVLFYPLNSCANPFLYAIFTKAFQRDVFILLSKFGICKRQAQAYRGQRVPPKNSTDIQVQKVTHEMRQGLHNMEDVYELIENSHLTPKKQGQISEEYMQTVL
Chain of Galactokinase (Homo sapiens) (P51570 whole entry, looked up): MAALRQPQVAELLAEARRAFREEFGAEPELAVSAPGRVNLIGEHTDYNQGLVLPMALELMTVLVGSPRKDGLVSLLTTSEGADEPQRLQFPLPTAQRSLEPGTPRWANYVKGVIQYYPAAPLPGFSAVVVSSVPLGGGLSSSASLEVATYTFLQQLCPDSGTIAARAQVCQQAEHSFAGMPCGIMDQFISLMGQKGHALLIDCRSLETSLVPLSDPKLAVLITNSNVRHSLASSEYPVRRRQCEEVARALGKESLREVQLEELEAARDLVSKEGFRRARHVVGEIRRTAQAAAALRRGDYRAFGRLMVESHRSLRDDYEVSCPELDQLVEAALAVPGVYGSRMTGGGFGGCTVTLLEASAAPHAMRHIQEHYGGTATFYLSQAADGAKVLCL

As to `C=C[C@](C)(O)CCC1C(=C)CC(OC(C)=O)C2C(C)(C)CCCC12C` (stereo partly specified), the molecule was called inactive in assay [1]. For the same molecule, the Potency result in [2] is “inactive”.
As to `COc1ccccc1CNc1ncncc1-c1ccccc1OC`, the Potency entry in assay [2] is “inactive”.
On to `COC(=O)CC1C2(C)CC34OC5(C)O[C@@]6(C7/C(=C(/OC)C(C)C)C(=O)OC(c8ccoc8)[C@@]7(C)C(OC(=O)C(C)C)C(OC)[C@]6(O5)[C@@]13C)C(OC)[C@]4(OC)C2OC(C)=O` (stereo partly specified), for which the molecule was called inactive in assay [1]. Moreover, the Potency result in assay [2] is “inactive”.
As to `COc1ccc(-c2cc(=O)c3c(OC)c(OC)c(OC)c(OC)c3o2)cc1OC`, the outcome in assay [1] was inactive.
For the molecule `COc1ccc2c(c1OC)C(=O)OC2C1c2c(cc3c(c2OC)OCO3)CCN1C` (stereo unspecified), the result in assay [3], in [4], in assay [5], in [9], in assay [10] and in assay [11] was inactive. The result in [13], in [14] and in [16] was inactive. The Potency in assay [6] was 12.6 µM (active); in assay [8], 14.1 µM (active). Further, the Potency result in assay [7], in assay [12] and in [17] was “inactive” each time. The activation in [15] is -4.69%.
`CN1CCc2c(cc(O)c(O)c2Cl)C(c2cccc(Cl)c2)C1` (stereo unspecified): the molecule was classed as inactive in assay [3], in assay [4], in assay [5], in assay [10], in assay [11] and in assay [13]. The outcome in assay [14] and in [16] was inactive. Besides, the Potency is 3.55 µM (active) in [6]; 11.2 µM (active) in assay [7]; 5.01 µM (active) in assay [8]; 8.91 µM (active) in [18]; 18.5 µM (active) in assay [19]; 39.8 µM (active) in assay [12]. Besides, the Potency in assay [17] is 12.6 µM (active). Moreover, the activation in [15] was 0.0625%.
With `CNC(=O)[C@H]1O[C@@H](n2cnc3c(N)ncnc32)[C@H](O)[C@H]1O`, the outcome in [3], in assay [4], in [5], in assay [9], in assay [10] and in assay [11] was inactive. The result in assay [13], in assay [14] and in assay [16] was inactive. Also, the Potency result in [6], in assay [7], in [8], in assay [18], in assay [19] and in assay [12] was “inactive” throughout. For the same molecule, in [17], the Potency result was “inactive”. The activation in assay [15] was -0.0625%.
For the molecule `CN(C)CCCO[C@H]1C([C@H](O)CO)O[C@@H]2OC(C)(C)O[C@@H]21` (stereo partly specified), the outcome in assay [3], in assay [4], in assay [5], in [9], in assay [10] and in assay [11] was inactive. The result in assay [13] and in [16] was inactive. Besides, the Potency entry in assay [6], in assay [7], in assay [8], in assay [18], in assay [19] and in [12] was “inactive” in each case. For the same molecule, in assay [17], the Potency result was “inactive”. Moreover, the activation in assay [15] is 0.75%.
As to `COC(=O)[C@@H]1C2CC3c4[nH]c5cc(OC)ccc5c4CCN3CC2C[C@H](OC(=O)c2cc(OC)c(OC)c(OC)c2)C1OC` (stereo partly specified), the Potency entry in [2] was “inactive”.

Source of the values: PubChem BioAssay (NCATS).
